# Compound activity deposited in PubChem BioAssay by National Center for Advancing Translational Sciences (NCATS).
# Most compounds without a hit are left out; they make up all but 12% or so of the library.
# Marburg entry inh = Marburg virus entry inhibition; 1.8% of 300,000 active; Potency, µM (doses to about 37.8 µM), for inactives: at the top dose activity change, negative = inhibition, hits mostly inhibitors; Marburg virus pseudotyped entry inhibition, cell reporter; calls by dose curve; tested in HEK293 cells; note: potency is the fitted concentration of half-maximal effect; % is set by controls: 0 for no effect and ±100 for the full control effect
# Lassa entry inh = blocks Lassa virus binding to or entry into cells. Potency, µM (series often up to 37.9 µM), inactives show top-dose activity change, negative = inhibition, usual class: inhibitors. Lassa virus pseudotype entry inhibition, cell reporter. 1.2% of 300,000 active; calls by dose curve; tested in HEK293 cells; note: potency is the fitted concentration of half-maximal effect; % is set by controls: 0 for no effect and ±100 for the full control effect; nearly all actives have a fitted effect of over 50% in size
# Cycloheximide cs = counter-screen hit for Shiga toxin inhibitors, cycloheximide; cell reporter, cycloheximide protein synthesis inhibition counterscreen; max response, %; 12% of 300,000 active; in the data active = max response mostly above about 13%, no sharp cut-off; inactive = mostly below about 14%; note: read at 38.3 µM for the half of the compounds with a filed dose; 0% is about no effect
# Shiga toxin inh = inhibitors of Shiga toxin in Vero cells | Vero cells, Shiga toxin protein synthesis inhibition reporter | inhibition, % at 38.7 µM | 9.2% of 290,000 active; in the data active = inhibition mostly above about 28%, no sharp cut-off; inactive = mostly below about 43%; note: 0% is about no effect
# Numbers without * were called inactive; u = inconclusive; x = no result shown; ! = not active in a repeat; [ ] = remark or other dose.
SMILES,Marburg entry inh,Lassa entry inh,Cycloheximide cs,Shiga toxin inh
Cc1ccc(-c2nnc(SCC(=O)N/N=C/c3ccc(C)s3)n2-c2ccccc2)cc1,u,16µM*,-4,-8
COn1c(=O)c(-c2cccs2)[n+]([O-])c2ccccc21,u,0%,20*,49
O=C(CSc1ncccn1)c1ccccc1Br,20%,u,26*,35*
COC(=O)c1ccc(COc2ccccc2[N+](=O)[O-])o1,35%,9%,45*,73*
CCCN(CCC)CCNC(=S)Nc1ccc2nc3n(c(=O)c2c1)CCCCC3,u,1%,-2,-9
Cc1ccc(C(=O)c2cc3ccccc3o2)cc1C,-8%,u,39*,59*
O=[n+]1c2c(n([O-])c3cc(F)c(N4CCCC4)cc31)CCC2,u,3%,x,x
NS(=O)(=O)c1ccc(Nc2cc(-c3ccc(O)c(F)c3)[nH]n2)cc1,x,22%,x,x
Cc1cc(C(=O)COC(=O)c2ccccc2NCCO)c(C)n1CC1CCCO1 (stereo not drawn),x,x,89*,112*
O=C(NC1CCCCC1)c1ccc([N+](=O)[O-])cc1,10%[46.1 µM],u,x,x
CC(C)CCNC(=O)c1ccc(NC(=O)C2=CSCCO2)cc1,x,x,24*,59*
CC(C)OP(=O)(OC(C)C)/C(C=O)=N\Nc1ccc([N+](=O)[O-])cc1,x,x,-3,26
CCCN1CCc2cc(O)cc3c2[C@H]1Cc1ccc(O)c(O)c1-3,35µM*!,-37%,x,x
O=C(CCl)Nc1ccccc1C(=O)Nc1ccc2c(c1)OCO2,u,u,57*,41*
COC(=O)c1ccc(/C=C/C(=O)c2ccc(OC)cc2)cc1,5%,3%,25*,54
COC(=O)C1=C(O)/C(=C\c2cc(C)n(-c3ccccc3F)c2C)N=C1C,3%[46.1 µM],3%[46.1 µM],34*,82*
CC1CCCC(C)N1C(=O)c1cc(-c2ccc(Cl)c(Cl)c2)on1 (stereo not drawn),7%,5%,-1,2
O=C(Nc1ccc(-c2noc(CCc3ccccc3)n2)cc1)c1cccnc1,u,u,27*,40*
Cc1nc(Cc2nnc(SC(C)C(=O)Nc3cccc(C#N)c3)o2)cs1 (stereo not drawn),u,19%,x,x
COc1ccc(-c2cccc(NS(=O)(=O)c3cc(C)ccc3OC)c2)nn1,x,-7%[46.1 µM],x,x
Cc1cc(C)nc(N/N=C/c2cc(Br)ccc2O)n1,u,u,28*,39
COc1cc(OC)c(C(=O)/C=C/c2ccccc2)c(O)c1O,x,x,5,4
COc1cccc(C2=NOC(C(=O)Nc3cc(C)on3)C2)c1OC (stereo not drawn),x,x,14*,53
O=C1[C@@H]2[C@H]3[C@H](O)[C@H](O)CC(=NOC[C@@H](O)COCc4ccco4)[C@@H]3CC[C@H]2C(=O)N1C1CCCCC1,-22%[14.2 µM],x,x,x
O=C(Nc1ccc2ccccc2c1)C(c1ccccc1)C1CCCC1 (stereo not drawn),u,2.6µM*,9,34
SMILES,Marburg entry inh,Lassa entry inh,Cycloheximide cs,Shiga toxin inh
CN(C)c1ccc(N=Nc2ccc(C(=O)O)cc2)cc1,2.8µM*,7.1µM*,19,33
COc1ccccc1-c1noc(CCC(=O)Nc2cccc(C)c2)n1,-2%,-2%,11,31
O=C(C1CCCCC1)N(CCN1CCCC1)c1nc2ccccc2s1,u,1%,32*,40
CCOC(=O)C(=CNc1cc(C)ccc1[N+](=O)[O-])C(=O)OCC,x,x,-3,1
CC(=C\C(=O)O)/C(=C/c1ccc(C)o1)C(=O)O,3%,u,-1,2
O=C(CCC1CCCN(C(=O)c2cccc(F)c2)C1)N1CCN(c2ccccn2)CC1 (stereo not drawn),-27%,-5%,0,12
C/C(CC(=O)Nc1ccc(C)c(Cl)c1)=N\NC(=O)c1ccco1,u,-18%[46.1 µM],45*,94*
CCCCCCCCCCCCCCCCOC[C@H](COP(=O)([O-])OCC[N+](C)(C)C)OC(=O)CCCCCCCC(=O)O,x,x,-3,-8
O=C(CS(=O)(=O)c1ccccc1)NCc1ccccc1,5%[46.1 µM],14%[46.1 µM],-2,-5
Cc1ccc(/C(O)=C2/C(=O)C(=O)N(c3ccccn3)C2c2ccc(F)cc2)cc1 (stereo not drawn),x,x,19*,66
CCC(C)NC(=O)C1CCC(CNS(=O)(=O)c2cccc3nsnc23)CC1 (stereo not drawn),24%[46.1 µM],10%[46.1 µM],-1,15
CCC(Sc1nc2ncccc2[nH]1)C(=O)Nc1ccccc1F (stereo not drawn),x,16%[46.1 µM],x,x
NC(=O)c1ccsc1NC(=O)COC(=O)c1cc(Cl)ccc1O,8%[46.1 µM],10%,x,x
